# Measurements taken from ChEMBL document CHEMBL3988442, “University of Dundee, Small-Polar-MMV Screening Library” (2021).
# Screen size: about 66,000 compounds; about 960 (1.5%) showed an effect of 50% or more. The list comes from a sample in which strong results are over-represented; it also holds similar structures and randomly drawn compounds.
# Test system: Trypanosoma brucei
# Test: Trypanosoma brucei 72 hour study
# Type: functional, organism-based
# Set-up: scale not given: in the data most compounds retested in dose-response had high values
structure (smiles),measurement,setting,value
O=C(O)C(F)(F)F.c1coc(CN2CCO[C@H]3[C@H](OCC4CCCC4)CC[C@@H]32)c1,Percent Effect,"30.3 µM, […]",1.448%
Cc1csc(N2CCN(CC(=O)N3CCNC3=O)CC2C)n1 (stereo not given),Percent Effect,10 µM,-102.2%
CC(C)NC(=O)c1ccc2c(c1)nc1n2CCN(C(C)C)C1,Percent Effect,"30 µM, 30.03 µM",-14.37%
CC(C)NC(=O)c1ccc2c(c1)nc1n2CCN(c2ccccc2)C1,Percent Effect,"30 µM, 30.03 µM",50.34%
CC(C)NC(=O)c1ccc2c(c1)nc1n2CCN(Cc2ccco2)C1,Percent Effect,"30 µM, 30.03 µM",-8.027%
Cl.OC1(c2ccc(F)cc2)CCN(Cc2ccccc2N2CCCC2)CC1,Percent Effect,"30.3 µM, […]",-34.29%
Cn1cc(N2CC3(COCCN(Cc4nccs4)C3)OCC2=O)cn1.O=C(O)C(F)(F)F (stereo not given),Percent Effect,"30 µM, 30.03 µM",27.05%
Cc1c(CN2CC[C@@H](N3CCC(O)CC3)[C@H](O)C2)[nH]c2ccc(Cl)cc12,Percent Effect,"30 µM, 30.03 µM",-14.51%
O=C(O)C(F)(F)F.O=C(O)C(F)(F)F.c1cncc(CN2CCn3c(Cn4cncn4)cnc3C2)c1,Percent Effect,"30.3 µM, […]",-106.7%
CN(Cc1ccccn1)C1COC2(CCN(Cc3cccnc3)CC2)C1 (stereo not given),Percent Effect,"30 µM, 30.03 µM",-2.463%
O=C(CC1CC1)NCc1cn2c(n1)CN(CC1CC1)CC2.O=C(O)C(F)(F)F,Percent Effect,"30 µM, 30.03 µM",14.47%
CC(C)CS(=O)(=O)N1C[C@H]2C[C@H](C(=O)N3CCN(C)CC3)[C@@H](C1)O2.O=C(O)C(F)(F)F,Percent Effect,"30.3 µM, […]",-51.72%
O=C(NCc1cccs1)[C@H]1CC[C@@H]2[C@@H](CCN2C2CCC2)O1.O=C(O)C(F)(F)F,Percent Effect,"30 µM, 30.03 µM",-12.3%
COCCN1CCC(CNC(=O)Nc2ccc(F)c(Cl)c2)C1 (stereo not given),Percent Effect,"30.3 µM, […]",73.54%
Cc1nccn1CCC1CCNCC1.Cl.Cl,Percent Effect,"30.3 µM, […]",-19.74%
COc1ccc(CN2CCn3c(CO)nnc3C2)cc1CN1CCCC1.O=C(O)CC(O)(CC(=O)O)C(=O)O,Percent Effect,"30.3 µM, […]",-29.63%
CS(=O)(=O)N1Cc2ccccc2C2(CCN(C(=O)c3ccno3)CC2)C1,Percent Effect,"30.3 µM, […]",-25.32%
Cc1cnc(N2CCO[C@@H]3CC(COCc4cccnc4)C[C@H]32)nc1.O=C(O)C(F)(F)F.O=C(O)C(F)(F)F (stereo not given in full),Percent Effect,"30.3 µM, […]",-14.97%
Cc1ccc(CN2CCOC3(CCCN(c4cccc(F)c4)C3)C2)o1.O=C(O)C(F)(F)F.O=C(O)C(F)(F)F (stereo not given),Percent Effect,"30.3 µM, […]",98.9%
COc1cc(N2CCC3(CCCN(Cc4ccccn4)C3)C2)ncn1.O=C(O)C(F)(F)F (stereo not given),Percent Effect,"30.3 µM, […]",-81.3%
Cc1cc(N2CCC(N(C)C(=O)c3ccccc3F)CC2)nc(C)n1,Percent Effect,"30 µM, 30.03 µM",-12.35%
O=C(O)C(F)(F)F.O=C(O)C(F)(F)F.O=C1COC2(CCN(Cc3cccs3)CC2)CN1c1cccnc1,Percent Effect,"30 µM, 30.03 µM",-14.7%
C1CCCN(C2CCCN(Cc3noc(C4CC4)n3)C2)CC1 (stereo not given),Percent Effect,"30.3 µM, […]",49.07%
Cc1ccc(S(=O)(=O)Nc2ccc(=O)n(C)c2)c(Br)c1,Percent Effect,"30.3 µM, […]",-36.73%
O=C(CN1CC(c2nc(Cc3ccccc3)no2)C1)NCC1CCCO1.O=C(O)C(=O)O (stereo not given),Percent Effect,"30.3 µM, […]",6.981%
CN(C)C(=O)COC[C@]12COC[C@H]1CN(Cc1ccco1)C2.O=C(O)C(F)(F)F,Percent Effect,"30.3 µM, […]",-53.67%
COc1cccc(-c2ccnc(C3CCNCC3)c2)c1,Percent Effect,"30.3 µM, […]",-11.36%
CCCC(=O)N(CCN1CCOCC1)c1nc2c(OC)ccc(C)c2s1.Cl,Percent Effect,"30.3 µM, […]",13.57%
Cc1ccc(NC2CCN(C(=O)c3ccsc3)CC2)nn1,Percent Effect,"30 µM, 30.03 µM",-24.89%
COc1cc(C2Nc3cc(Cl)ccc3C3=NCCN32)ccc1O (stereo not given),Percent Effect,"30.3 µM, […]",69.32%
COCCOc1ccccc1CNCC1COC2(CCCC2)O1 (stereo not given),Percent Effect,"30 µM, 30.03 µM",102%
O=C(c1ccc(-c2cc[nH]n2)cc1)N1CC[C@H](CO)[C@H](O)C1,Percent Effect,"30 µM, 30.03 µM",0.05802%
Cc1nc(N)c2ccc(C3CCCCN3)nc2n1.Cl (stereo not given),Percent Effect,"30.3 µM, […]",-17.89%
COc1ccc(C(C)NCCC(N)=O)cc1F (stereo not given),Percent Effect,"30 µM, 30.03 µM",-19.58%
Cc1nc(CNC(=O)N2CCN(c3ccc(Cl)cn3)CC2)sc1C,Percent Effect,"30.3 µM, […]",8.84%
COc1ccc(-c2nc3c([nH]2)CCCNC3=O)cc1OC,Percent Effect,"30 µM, 30.03 µM",-51.91%
CCOCC1c2c(cnn2CC2CC2)CCN1Cc1nccs1.O=C(O)C(F)(F)F.O=C(O)C(F)(F)F (stereo not given),Percent Effect,"30.3 µM, […]",-3.24%
Cl.c1nnc(Nc2cncc(C3CCCN3)n2)s1 (stereo not given),Percent Effect,"30.3 µM, […]",-8.347%
Cn1nc(C(=O)NCc2ccccn2)c2c1CCS(=O)(=O)C2,Percent Effect,"30 µM, 30.03 µM",63.28%
COc1ccc2c(c1)c(-c1nc(N(C)C)ncc1CN)cn2C,Percent Effect,"30.3 µM, […]",100.6%
Cc1nc(CN2CCCC(C)(CO)C2)no1 (stereo not given),Percent Effect,"30 µM, 30.03 µM",-41.91%
CN1CCCC(c2ccnc(C(=O)NC3CC3)c2)C1 (stereo not given),Percent Effect,"30.3 µM, […]",-4.506%
CSc1ccc(-c2nc(CN3CCNCC3C)c(C)o2)cc1 (stereo not given),Percent Effect,"30.3 µM, […]",65.66%
CO[C@H]1CN(C(=O)OC(C)(C)C)CC1NCc1cccn1C (stereo not given in full),Percent Effect,"30 µM, 30.03 µM",-31.18%
COc1cccc(CNC(=O)CCC2=Nc3ccccc3S(=O)(=O)N2)c1,Percent Effect,"30.3 µM, […]",9.218%
CN1CCCC[C@@H]2[C@H]1[C@@H](c1ccccc1)CCN2C(=O)c1ccccn1,Percent Effect,"30.3 µM, […]",12.07%
Cc1cccc(CN2C[C@@H]3CN(C(=O)c4ccco4)C[C@@H]3C2=O)n1.O=C(O)C(F)(F)F,Percent Effect,"30.3 µM, […]",-11.66%
O=C(O)C(F)(F)F.O=C([C@H]1CCCO1)N1CCN(CCn2cccn2)c2ncccc2C1,Percent Effect,"30.3 µM, […]",-89.38%
Cc1nn(CCO)c(C)c1-c1cc(C(C)(C)C)nc(N)c1C#N,Percent Effect,"30.3 µM, […]",0.04143%
CCCN1CCC(NC(=O)c2csc(C)c2-c2ccccc2)CC1,Percent Effect,"30.3 µM, […]",-89.86%
O=C(NCCC1COc2ccccc2O1)c1ccc(-c2cc[nH]n2)nc1 (stereo not given),Percent Effect,"30 µM, 30.03 µM",51.23%
O=C(Cc1ccc(F)c(F)c1)NC1COc2ccccc2C1=O (stereo not given),Percent Effect,"30.3 µM, […]",53.93%
Cc1cc(NC(C)c2n[nH]c(C)n2)n2nc(C)c(C)c2n1 (stereo not given),Percent Effect,"30 µM, 30.03 µM",-65.68%
Cc1cc(NC2CCc3ncnn3C2)n2ncnc2n1 (stereo not given),Percent Effect,"30 µM, 30.03 µM",-36.85%
O=C(O)C(F)(F)F.O=C(c1ccco1)N1CC[C@@H]2O[C@H](COCCN3CCCC3)CC[C@@H]21,Percent Effect,"30 µM, 30.03 µM",43.22%
CCc1ccc(-c2cc(C(F)(F)F)nc(N3CCC(N)CC3)n2)cc1,Percent Effect,"30.3 µM, […]",100.3%
CN1CCN(c2ncnc3c2CCN(S(=O)(=O)C2CC2)CC3)CC1.O=C(O)C(F)(F)F,Percent Effect,"30.3 µM, […]",-13.78%
Cc1cc(S(=O)(=O)N(CC(N)=O)CC(C)C)ccc1Br,Percent Effect,"30.3 µM, […]",1.83%
CCc1noc(CNCCn2cc(C)cn2)n1,Percent Effect,"30.3 µM, […]",-10.46%
CC(NC(=O)NCc1cc(Br)cs1)c1ccccn1 (stereo not given),Percent Effect,10 µM,-58.94%
COc1ccc(CN2CCC(c3nnc(-c4scnc4C)o3)CC2)cc1,Percent Effect,"30.3 µM, […]",3.062%
CCCn1ncc(-c2ccnc(NC3CCSC3)n2)c1C (stereo not given),Percent Effect,"30.3 µM, […]",99.54%
CCCn1cc(-c2ccnc(NC3CCc4ccccc4C3)n2)c(C)n1 (stereo not given),Percent Effect,"30 µM, 30.03 µM",2.067%
CCCn1ncc(-c2ccnc(N[C@@H]3C[C@@H]4CC[C@H]3C4)n2)c1C,Percent Effect,"30.3 µM, […]",89.15%
CCc1cc(N[C@@H]2C[C@H]3CC[C@@H]2C3)n2nccc2n1,Percent Effect,"30 µM, 30.03 µM",24.99%
CCCn1cc(-c2ccnc(NC3CCCc4ccccc43)n2)c(C)n1 (stereo not given),Percent Effect,"30 µM, 30.03 µM",15.8%
CCCn1cc(-c2ccnc(NC3CCc4ccccc43)n2)c(C)n1 (stereo not given),Percent Effect,"30 µM, 30.03 µM",34.15%
CCCn1ncc(-c2ccnc(NC3CCCc4ccccc43)n2)c1C (stereo not given),Percent Effect,"30 µM, 30.03 µM",93.43%
CCCn1ncc(-c2ccnc(NC3CC(C)(C)NC(C)(C)C3)n2)c1C,Percent Effect,"30.3 µM, […]",25.37%
Cn1ncc2c(N[C@@H]3C[C@@H]4CC[C@H]3C4)nc(-c3ccncc3)nc21,Percent Effect,"30.3 µM, […]",-15.13%
Cc1ccc(C(=O)N2CCC3(CCN3c3ncccn3)C2)cn1.O=C(O)C(F)(F)F (stereo not given),Percent Effect,"30 µM, 30.03 µM",-27.47%
COC(=O)CCN(C)C(=O)c1csc(Cc2ccccc2F)n1,Percent Effect,"30 µM, 30.03 µM",-48.33%
O=C(O)C(F)(F)F.O=C(c1ccccc1)N1CCC2(CCCN2c2ncccn2)CC1,Percent Effect,"30 µM, 30.03 µM",-3.287%
CCCN1C[C@H]2CC[C@@H]1CN(Cc1cccc(O)c1)C2,Percent Effect,"30.3 µM, […]",-137.4%
Oc1cccc(CN2C[C@H]3CC[C@@H]2CN(Cc2ccc(F)cc2)C3)c1,Percent Effect,"30.3 µM, […]",102.6%
Cc1nnsc1CN1C[C@H]2CC[C@@H]1CN(Cc1ccc(F)cc1)C2,Percent Effect,"30 µM, 30.03 µM",-34.67%
Cc1ccc(CN2CCc3nnc(COCCN(C)C)n3CC2)o1.O=C(O)C(F)(F)F.O=C(O)C(F)(F)F,Percent Effect,"30.3 µM, […]",-5.489%
Cc1ccc2c(n1)N(CC1CC1)CCN(Cc1cnn(C)c1)C2,Percent Effect,"30.3 µM, […]",-21.1%
CN1CCCN(c2nccc(-c3c[nH]nc3C3CCCCC3)n2)CC1,Percent Effect,"30 µM, 30.03 µM",98.42%
c1cc(-c2cn3nccc3nc2C2CCCCC2)nc(N2CCCC2)n1,Percent Effect,"30.3 µM, […]",41.66%
c1cc(-c2c[nH]nc2C2CCCCC2)nc(N2CCCCCC2)n1,Percent Effect,"30.3 µM, […]",99.82%
CN1CCCN(c2nccc(-c3cc(C(=O)O)ccn3)n2)CC1,Percent Effect,"30 µM, 30.03 µM",-37.76%
NC(=O)C1CCN(c2nccc(-c3c[nH]nc3C3CCCCC3)n2)CC1,Percent Effect,"30.3 µM, […]",100.2%
Nc1nccc(-c2c[nH]nc2C2CCCCC2)n1,Percent Effect,"30 µM, 30.03 µM",44.22%
CN1CCCN(c2nccc(-c3c[nH]nc3-c3ccncc3)n2)CC1,Percent Effect,"30.3 µM, […]",10.61%
Cc1ccnc(N2CCC(C(N)=O)CC2)n1,Percent Effect,"30.3 µM, […]",-17.59%
CN1CCCN(c2nccc(-c3c[nH]c4ccc(Br)cc34)n2)CC1,Percent Effect,"30.3 µM, […]",99.21%
NC(=O)[C@H]1CCCN(c2nccc(-c3c[nH]nc3-c3cccnc3)n2)C1,Percent Effect,"30.3 µM, […]",-17.38%
CN1CCCN(c2nccc(-c3cncnc3C3CCCCC3)n2)CC1,Percent Effect,"30.3 µM, […]",-3.717%
CN1CCN(c2nccc(-c3cncnc3C3CCCCC3)n2)CC1,Percent Effect,"30.3 µM, […]",-9.341%
Cc1nnsc1C(=O)N1CCCC(n2nnc3cc(F)ccc32)C1 (stereo not given),Percent Effect,"30.3 µM, […]",2.47%
CC1COCCN1Cc1nc(-c2ccsc2)no1 (stereo not given),Percent Effect,"30.3 µM, […]",-0.3401%
same,Percent Effect,"10 mM, 10 mM as filed; unlikely as a test dose",-39.38%
CC(C)N1CCO[C@@H]2CN(S(=O)(=O)c3cccs3)CC[C@@H]2C1.O=C(O)C(F)(F)F,Percent Effect,"30.3 µM, […]",-39.91%
COc1ccc(OC)c(CN2CCc3nc4ccsc4c(=O)n3CC2)c1.Cl,Percent Effect,"30.3 µM, […]",12.93%
